Source: PubChem BioAssay
Most compounds without a hit are left out; they make up all but 3.6% or so of the library.
ClpP mod – qHTS Assay for Activators of ClpP. ATP-dependent Clp protease proteolytic subunit (Bacillus subtilis (strain 168)), P80244. purified B. subtilis ClpP, FRET peptide cleavage, 20 min. Potency, µM (highest dose often 57.5 µM), for inactives: at the highest dose activity change, negative = active. actives 1.9% (n = 340,000). AID 651965, 2013; active = well fitted falling curve with a large enough effect; inconclusive = small, poorly fitted or top-dose-only effect; inactive = no such curve, though single readings can be large or run the other way; note: the source files actives as falling curves though it sought activators and does not explain the sign; nearly all actives have a fitted effect of over 65% in size
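Buffer: 100 mM Tris/HCl pH8, 100 mM KCl, 0.05% low protease BSA, 2.5% glycerol, 0.01% Tween-20. ClpP 10 microg/mL final; 20 min RT; delta FRET normalized to ADEP and DMSO controls.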
FUS yeast rescue – suppressors of FUS proteinopathy in yeast | S. cerevisiae FUS-expressing, growth rescue, OD600, 24 h | Potency, µM (titrated, usually from 76.6 µM), hits mostly activators | actives 0.24% (n = 390,000);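 note: plate controls were DMSO vehicle for no effect and reference control for full effect; nearly all actives have a fitted effect of over 55% in size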
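FUS-expressing yeast, raffinose-pregrown, induced in 2% galactose minimal medium at OD 0.005; compounds in a dilution series, 24hr at 30C. Growth restoration read as absorbance at 600 nm. CP55940 positive control, DMSO negative.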
aSyn yeast inh – rescues yeast growth from alpha-synuclein toxicity. AID 652106. Potency, µM (titrated, usually from 46.1 µM), inactives show at the highest dose growth rescue (activation), actives largely listed as activators. actives 0.14% (n = 370,000). Yeast expressing alpha-synuclein, growth rescue, BacTiter-Glo, 24 h; note: % of control where 0% means no effect; nearly all actives have a fitted effect of over 65% in size
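Galactose-induced alpha-syn yeast (OD600=0.02, raffinose-pregrown) + pinned cpd, 24 hr, 30 deg C; growth by BacTiter-Glo luminescence. Growth restoration scores as activation.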
Mm-Cpn inhibitor – inhibitors of Methanococcus maripaludis chaperonin TRiC (MmCpn). Potency, µM (series often up to 76.9 µM), for the others: top-dose activity, negative = inhibition, actives largely listed as inhibitors. actives 0.031% (n = 330,000). purified Mm-Cpn ATPase, ADP Transcreener TR-FRET; note: % is set by controls: 0 for no effect and ±100 for the full control effect; nearly all actives have a fitted effect of over 80% in size
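Measured: ADP formation by purified Mm-CPN. Conditions: 25 nM protein, 10 uM ATP, Tris pH 7.4 with Mg2+, K+ and DTT, 37°C for 30 min. Detection: Transcreener HTRF after 30 min at room temperature.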
TDP-43 yeast inh – inhibitors of TDP-43 toxicity in yeast; TDP-43 expressing yeast growth rescue, BacTiter-Glo, 24 h; Potency, µM (top dose mostly 46.1 µM), for inactives: at the highest dose growth rescue (activation), actives largely listed as activators; actives 1.8% (n = 410,000); AID 652104; note: % of control where 0% means no effect; nearly all actives have a fitted effect of over 50% in size
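Cell-based yeast growth screen: TDP-43 expression induced in galactose, inoculum OD600=0.02 after raffinose pregrowth to mid-log. Read-out BacTiter-Glo luminescence at 24 hr, 30 deg C; inhibition of toxicity seen as signal increase.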
Abeta rescue – A-beta toxicity reversal in yeast; yeast expressing A-beta42, growth rescue, OD600, 48 h; response scale: 0% DMSO, 100% iron-clioquinol control; Potency, µM (top dose mostly 46.1 µM), most hits filed as activators; actives 0.063% (n = 410,000); note: nearly all actives have a fitted effect of over 55% in size
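Yeast A-beta toxicity model in growth medium with pinned compounds, 48 h at 30 C; growth read as absorbance at 600 nm. Normalized to FeCl3/clioquinol equimolar mix (positive) and DMSO (negative).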
An asterisk follows results filed as active; i = inactive; ? = inconclusive; . = no result given; ! = repeats disagree; [ ] = dose if it differs, or a comment. Unless noted, calls come from the whole dose curve; as a rule, active = well fitted curve in the direction sought with a large enough effect; inconclusive = small, poorly fitted or top-dose-only effect, or another doubt; inactive = no such curve, though single readings can be large; an effect the other way counts as inactive or inconclusive. Potency is the fitted concentration of half-maximal effect.

SMILES | ClpP mod | FUS yeast rescue | aSyn yeast inh | Mm-Cpn inhibitor | TDP-43 yeast inh | Abeta rescue
CC(=O)N1N=C(c2ccccc2)CC1c1cn(C)c2ccccc12 (centres undefined) | ? | . | 20.2% | 1.3% | 20µM* | i
Cc1sc(NC(=O)c2ccco2)c(C(c2cccnc2)N2CCN(c3ccc(F)cc3)CC2)c1C (centres undefined) | ? | ? | ? | -1.6% | 25.1µM* | i
Cc1oc(-c2ccc3c(c2)OCCO3)cc1C(=O)O | ? | . | -50.2% | 0.5% | -48.5% | i
COc1cccc(N=Nc2c(N)[nH]n3c(=O)cc(-c4ccccc4)nc23)c1 | 15.5% | i | 2.4% | 0.8% | 17.3% | i[9.22 µM]
Cc1cc2oc(=O)cc(-c3ccccc3)c2c(C)c1-c1ccc(O)cc1 | -9.3% | ? | -54.4% | -0.4% | 14.1µM* | i
COc1ccc([C@H]2CC(=O)C=C(c3ccccc3)C2)cc1 | 0.1% | i | -1.1% | 0.0% | 17.8µM* | ?
CCOc1ccc(/C=C/C(=O)Nc2sc3c(c2C(=O)OC)C(C(=O)OC)CC3)cc1 (centres undefined) | -5.3% | i | . | . | 9.8% | i
CCCNC(=O)N(C)C[C@H]1Oc2cc(Br)ccc2S(=O)(=O)N([C@@H](C)CO)C[C@@H]1C | 1.1% | i | 1.1% | . | 20.8% | i
CC1=C(C)CS(=O)N(c2ccc(S(N)(=O)=O)cc2)C1 (centres undefined) | 0.2% | i | 2.1% | -0.6% | 21.6% | i
Cc1nn(C(=O)COc2ccccc2)c(C)c1Sc1ccccc1 | -0.1% | i | . | . | ? | i
Cc1c(C(=O)C(=O)N2CCN(C)CC2)c2ccccc2n1C | 12.6µM* | i | -6.1% | -5.0% | 5.5% | i
Cc1cccc(C)c1NC(=O)CSc1nc(C)c(CC(=O)c2ccc(Br)cc2)c(C)c1C#N | 28.2µM* | i | -8.0% | -9.2% | 17.4% | i
CC(C)c1nnc(N2C(=O)c3oc4ccccc4c(=O)c3C2c2ccccc2F)s1 (centres undefined) | 0.0% | i | . | . | ? | i
COC(=O)C1=C(C)N(Cc2ccccc2)C(=S)N[C@H]1c1ccc(Br)cc1 | 2.4% | ? | 4.0% | -15.5% | 15.8µM* | i
CCc1ccc(CNC(=O)c2sc3nc[nH]c(=O)c3c2C)cc1 | -13.7% | i | . | . | 0.7% | i
Cc1ccc(NC(=O)COc2coc(CN3CCN(Cc4ccccc4)CC3)cc2=O)cc1 | 28.2µM* | i | -4.0% | -1.6% | -25.3% | i
CCCCCCCCCCS(=O)(=O)N/N=C/c1ccc(O)cc1 | -0.5% | i | ? | -1.2% | 14.1µM* | i
CSc1nc2nccc(-c3ccc(-c4ccccc4)cc3)n2n1 | 28.2µM* | i | 5.5% | -0.8% | 12.4% | i
CC(C)CC(=O)Nc1ccc(-c2nc3ccccc3c(=O)o2)cc1 | 11.2µM* | i | -1.8% | 0.2% | 3.7% | i
COc1ccc(-n2c(C)nc3cc(C(=O)NC4CCCCCC4)ccc32)cc1 | -0.6% | i | . | . | 7.7% | i
CCCC(=O)N1c2ccccc2C(=C2SC(C(=O)OC)=C(C(=O)OC)S2)C(=S)C1(C)C | 1.3% | i | -2.6% | 0.7% | ? | i
CC(C)(C)NC(=O)c1nc2nc(-c3ccccc3)cc(C(F)(F)F)n2n1 | 28.2µM* | . | 6.0% | 1.6% | 18.4% | i
O=C1c2ccccc2C(=O)c2c1oc(C(F)(F)F)c2C(=O)c1ccccc1 | 0.7% | . | -48.7% | -13.3% | 3.55µM* | i
COc1ccc(N2CCN(C(CNC(=O)CC(C)C)c3ccc4c(c3)OCO4)CC2)cc1 (centres undefined) | -7.9% | i | . | . | 16.3% | i
CCC(=O)Oc1ccc(-c2nc3ccccc3c(=O)o2)cc1 | 0.2% | i | . | . | 3.98µM* | i
SMILES | ClpP mod | FUS yeast rescue | aSyn yeast inh | Mm-Cpn inhibitor | TDP-43 yeast inh | Abeta rescue
CCC(=O)Nc1c(C(=O)Nc2ccc3c(c2)OCCO3)oc2ccccc12 | -3.5% | i | 5.8% | -2.6% | 11.2µM* | i
O=C1C[C@@H](C(=O)Nc2ccc(Cl)cc2)[C@@H](c2ccccc2)O1 | . | i | . | . | . | .
CCOc1ccc(C=Nc2ccc(/C=C/c3ccnc4ccccc34)cc2)cc1OCC | -5.5% | . | -10.0% | . | . | .
Cc1cccc2cc3c(N)c(C#N)sc3nc12 | -3.1% | i | ? | -5.1% | 3.16µM* | i
COc1ccc(Oc2c(C(F)(F)F)oc3c(CN4CCCC(C)C4)c(O)ccc3c2=O)cc1 (centres undefined) | -2.5% | i | . | . | -4.0% | i
COCCCn1c(-c2ccc(Cl)cc2)n[nH]c1=S | -9.7% | i | -2.1% | 1.6% | 13.0% | i
CCOc1ccc(CNC(=O)c2cc3c(=O)oc4ccc(C)cc4c3s2)cc1 | 0.3% | i | . | . | -13.9% | i
CCOC(=O)c1ccc(N2C(=O)C3CC=CCC3C2=O)cc1 (centres undefined) | -1.0% | i | 3.8% | -3.1% | -7.3% | i
O=C(C1=NN(c2ccccc2)C2C(=O)N(c3ccc(Cl)cc3)C(=O)C12)c1ccccc1 (centres undefined) | 0.7% | i | 26.1% | 0.0% | 9.7% | i
O=C(Nc1ccon1)c1cnc2sccn2c1=O | 20µM* | i | -8.3% | -1.8% | 23.3% | i
CS(=O)(=O)c1cccc(C(=O)Nc2nnc(C3=COCCO3)o2)c1 | 10µM* | i | -12.0% | -0.9% | -23.0% | i
Cc1c(C2=CCN(S(=O)(=O)c3cccc(Cl)c3)CC2)c2ccccc2n1CC(=O)N1CCCC1 | -21.6% | ? | 2.1% | . | 23.0% | i
CCOC(=O)[C@]12CCCC=C1N(CCC1=CCCCC1)C(=O)[C@H](CC(=O)NCCc1ccccc1OC)C2 | -1.7% | i | 5.6% | . | 20µM* | i
CCc1ccc(CNC(=O)CN2CCSc3ccccc32)cc1 | 0.0% | i | 10.7% | . | 25.1µM* | ?
CC1CC(C)CN(c2oc(-c3ccccc3F)nc2C#N)C1 (centres undefined) | 0.5% | i | -9.3% | 0.8% | 12.9% | i
Cc1cccc(C(=O)N2CCC(n3nnc4cc(F)ccc43)CC2)c1 | -0.8% | i | 5.7% | -1.8% | 22.4µM* | i
Cc1ccccc1Nc1nc(N)nc(CSc2nnc(C)n2C)n1 | . | i | 1.3% | -9.4% | -0.1% | i
CCOc1ccccc1C(=O)N1CCC(n2nnc3cc(C(F)(F)F)ccc32)CC1 | -2.5% | i | 9.3% | -1.2% | ? | i
Cc1ccc(-n2nc(C)c3c(C)cc(=O)[nH]c32)cc1 | 28.2µM* | i | 9.5% | 0.4% | -17.8% | i
CCOc1ccc(-n2c(C)nc3cc(C(=O)NCCN4CCOCC4)ccc32)cc1 | -3.9% | i | 1.7% | 2.8% | 5.7% | i
Cc1cccc2sc(N3CCN(C(=O)CS(=O)(=O)c4ccc(F)cc4)CC3)nc12 | -0.4% | i | . | . | 12.6µM* | i
N#Cc1nc(-c2ccc(Cl)cc2)oc1NCc1ccco1 | 11.2µM* | i | 4.8% | -0.3% | 14.8% | i
